# Measured values taken from ChEMBL document CHEMBL1961873, “Compounds: GSK PKIS; Assays: Nanosyn kinase panel” (2012).
# Key:
# [1] = target: Dual specificity protein kinase CLK3 (Homo sapiens) (UniProt P49761); conditions: at 1 µM;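 also: each value is the mean inhibition of CLK3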
# [2] = target: Dual specificity tyrosine-phosphorylation-regulated kinase 1A (Homo sapiens) (UniProt Q13627); conditions: at 0.1 µM
# [3] = target: Dual specificity tyrosine-phosphorylation-regulated kinase 1A (Homo sapiens) (UniProt Q13627); conditions: at 1 µM
# [4] = target: Dual specificity tyrosine-phosphorylation-regulated kinase 1B (Homo sapiens) (UniProt Q9Y463); conditions: at 0.1 µM
# Chain of Dual specificity tyrosine-phosphorylation-regulated kinase 1B (Homo sapiens) (Q9Y463 whole entry, looked up): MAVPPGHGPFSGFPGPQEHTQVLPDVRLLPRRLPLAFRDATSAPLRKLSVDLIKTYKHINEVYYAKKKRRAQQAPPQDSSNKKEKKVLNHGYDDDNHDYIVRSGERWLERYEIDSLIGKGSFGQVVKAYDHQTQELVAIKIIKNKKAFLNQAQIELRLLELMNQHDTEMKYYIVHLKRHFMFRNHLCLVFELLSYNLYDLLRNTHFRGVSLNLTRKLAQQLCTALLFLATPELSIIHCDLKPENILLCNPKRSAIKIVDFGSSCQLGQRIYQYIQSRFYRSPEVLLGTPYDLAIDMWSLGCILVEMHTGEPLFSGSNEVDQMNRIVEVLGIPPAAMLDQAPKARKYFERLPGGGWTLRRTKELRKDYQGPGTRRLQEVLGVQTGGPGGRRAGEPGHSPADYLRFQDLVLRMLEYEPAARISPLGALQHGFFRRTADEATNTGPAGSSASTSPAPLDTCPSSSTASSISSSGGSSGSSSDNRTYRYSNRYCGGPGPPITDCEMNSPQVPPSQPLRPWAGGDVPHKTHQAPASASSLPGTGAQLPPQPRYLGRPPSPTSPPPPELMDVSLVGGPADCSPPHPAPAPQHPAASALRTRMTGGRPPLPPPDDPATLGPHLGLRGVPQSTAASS
# [5] = target: Dual specificity tyrosine-phosphorylation-regulated kinase 1B (Homo sapiens) (UniProt Q9Y463); conditions: at 1 µM
# [6] = target: T1, Dual specificity tyrosine-phosphorylation-regulated kinase 2 (Homo sapiens) (UniProt Q92630); conditions: at 0.1 µM
# T1 sequence (whole entry): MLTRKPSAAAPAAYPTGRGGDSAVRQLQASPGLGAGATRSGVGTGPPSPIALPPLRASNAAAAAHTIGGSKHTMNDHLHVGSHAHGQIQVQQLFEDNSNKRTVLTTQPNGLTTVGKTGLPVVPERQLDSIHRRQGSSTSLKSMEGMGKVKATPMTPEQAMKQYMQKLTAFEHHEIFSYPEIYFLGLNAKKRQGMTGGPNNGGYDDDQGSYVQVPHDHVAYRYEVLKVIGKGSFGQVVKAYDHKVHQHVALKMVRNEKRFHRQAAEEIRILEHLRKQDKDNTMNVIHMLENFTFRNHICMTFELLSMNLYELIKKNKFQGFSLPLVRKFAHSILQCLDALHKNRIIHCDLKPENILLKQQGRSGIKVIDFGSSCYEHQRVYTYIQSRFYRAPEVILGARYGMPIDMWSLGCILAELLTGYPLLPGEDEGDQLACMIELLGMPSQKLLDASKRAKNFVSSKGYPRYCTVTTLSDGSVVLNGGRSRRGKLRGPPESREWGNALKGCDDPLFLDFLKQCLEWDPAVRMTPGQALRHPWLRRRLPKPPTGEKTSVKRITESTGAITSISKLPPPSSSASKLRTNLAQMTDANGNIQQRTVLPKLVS
# [7] = target: T1, Dual specificity tyrosine-phosphorylation-regulated kinase 2 (Homo sapiens); conditions: at 1 µM
# [8] = target: Glycogen synthase kinase-3 alpha (Homo sapiens) (UniProt P49840); conditions: at 0.1 µM
# Chain of Glycogen synthase kinase-3 alpha (Homo sapiens) (P49840 2-483 limits assumed): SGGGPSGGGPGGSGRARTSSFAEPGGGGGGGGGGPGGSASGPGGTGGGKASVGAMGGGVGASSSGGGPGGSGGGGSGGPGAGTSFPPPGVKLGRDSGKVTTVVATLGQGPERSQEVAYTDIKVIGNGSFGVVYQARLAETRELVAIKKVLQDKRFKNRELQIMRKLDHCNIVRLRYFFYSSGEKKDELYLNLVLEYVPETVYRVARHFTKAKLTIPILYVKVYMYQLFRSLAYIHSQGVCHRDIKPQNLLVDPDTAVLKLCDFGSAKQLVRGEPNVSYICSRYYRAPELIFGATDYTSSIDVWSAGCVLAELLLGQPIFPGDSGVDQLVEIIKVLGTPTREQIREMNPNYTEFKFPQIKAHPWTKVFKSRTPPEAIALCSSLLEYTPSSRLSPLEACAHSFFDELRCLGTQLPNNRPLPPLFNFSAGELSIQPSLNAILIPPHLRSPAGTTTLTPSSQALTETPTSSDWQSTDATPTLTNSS
# [9] = target: Glycogen synthase kinase-3 alpha (Homo sapiens) (UniProt P49840); conditions: at 1 µM
# [10] = target: Glycogen synthase kinase-3 beta (Homo sapiens) (UniProt P49841); conditions: at 0.1 µM
# Chain of Glycogen synthase kinase-3 beta (Homo sapiens) (P49841 whole entry, looked up): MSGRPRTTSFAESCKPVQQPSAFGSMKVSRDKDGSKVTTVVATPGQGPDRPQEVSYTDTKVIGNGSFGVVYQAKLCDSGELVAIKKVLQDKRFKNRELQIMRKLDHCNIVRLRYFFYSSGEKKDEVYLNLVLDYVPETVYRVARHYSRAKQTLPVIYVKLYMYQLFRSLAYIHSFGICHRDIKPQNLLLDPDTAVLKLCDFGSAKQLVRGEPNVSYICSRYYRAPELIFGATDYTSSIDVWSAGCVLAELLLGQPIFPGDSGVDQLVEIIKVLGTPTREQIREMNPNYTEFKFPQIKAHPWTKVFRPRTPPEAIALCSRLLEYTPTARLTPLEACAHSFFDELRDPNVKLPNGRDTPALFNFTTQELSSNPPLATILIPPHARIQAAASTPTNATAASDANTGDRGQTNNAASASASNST
# [11] = target: Glycogen synthase kinase-3 beta (Homo sapiens) (UniProt P49841); conditions: at 1 µM
# [12] = target: Homeodomain-interacting protein kinase 1 (Homo sapiens) (UniProt Q86Z02); conditions: at 0.1 µM
# Chain of Homeodomain-interacting protein kinase 1 (Homo sapiens) (Q86Z02 whole entry, looked up): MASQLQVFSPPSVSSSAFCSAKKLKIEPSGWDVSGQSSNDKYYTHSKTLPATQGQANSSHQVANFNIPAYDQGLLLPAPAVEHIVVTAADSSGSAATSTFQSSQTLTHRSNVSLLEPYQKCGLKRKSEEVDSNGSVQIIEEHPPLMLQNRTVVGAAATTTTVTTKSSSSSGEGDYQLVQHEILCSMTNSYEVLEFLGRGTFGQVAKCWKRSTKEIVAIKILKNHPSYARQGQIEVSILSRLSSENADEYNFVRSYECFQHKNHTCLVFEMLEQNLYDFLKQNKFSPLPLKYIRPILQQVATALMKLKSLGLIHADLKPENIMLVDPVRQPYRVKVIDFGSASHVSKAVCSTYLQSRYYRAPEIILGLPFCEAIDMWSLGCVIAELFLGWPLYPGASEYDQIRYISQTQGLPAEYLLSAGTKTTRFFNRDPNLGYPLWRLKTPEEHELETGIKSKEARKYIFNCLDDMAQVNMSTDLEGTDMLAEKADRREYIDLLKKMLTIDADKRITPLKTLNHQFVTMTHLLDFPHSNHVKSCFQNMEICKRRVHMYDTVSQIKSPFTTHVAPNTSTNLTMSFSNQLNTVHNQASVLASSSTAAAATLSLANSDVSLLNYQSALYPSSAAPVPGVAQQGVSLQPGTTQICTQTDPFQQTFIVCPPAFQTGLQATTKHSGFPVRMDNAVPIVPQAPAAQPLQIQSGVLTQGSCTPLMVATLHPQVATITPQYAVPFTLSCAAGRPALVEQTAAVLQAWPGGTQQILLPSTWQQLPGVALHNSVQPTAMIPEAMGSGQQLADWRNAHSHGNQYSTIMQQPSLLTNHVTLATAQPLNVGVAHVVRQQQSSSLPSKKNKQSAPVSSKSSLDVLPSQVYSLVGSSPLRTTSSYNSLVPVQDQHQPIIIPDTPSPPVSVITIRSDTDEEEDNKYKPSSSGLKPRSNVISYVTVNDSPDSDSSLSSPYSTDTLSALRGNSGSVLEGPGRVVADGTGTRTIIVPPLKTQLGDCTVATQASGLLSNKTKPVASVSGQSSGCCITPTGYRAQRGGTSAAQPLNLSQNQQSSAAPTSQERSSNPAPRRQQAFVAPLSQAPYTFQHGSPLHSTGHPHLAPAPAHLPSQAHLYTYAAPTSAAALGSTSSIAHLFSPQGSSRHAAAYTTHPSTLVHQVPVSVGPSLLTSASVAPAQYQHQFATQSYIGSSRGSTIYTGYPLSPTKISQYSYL
# [13] = target: Homeodomain-interacting protein kinase 1 (Homo sapiens) (UniProt Q86Z02); conditions: at 1 µM
# [14] = target: T2, Homeodomain-interacting protein kinase 4 (Homo sapiens) (UniProt Q8NE63); conditions: at 0.1 µM
# T2 sequence (whole entry): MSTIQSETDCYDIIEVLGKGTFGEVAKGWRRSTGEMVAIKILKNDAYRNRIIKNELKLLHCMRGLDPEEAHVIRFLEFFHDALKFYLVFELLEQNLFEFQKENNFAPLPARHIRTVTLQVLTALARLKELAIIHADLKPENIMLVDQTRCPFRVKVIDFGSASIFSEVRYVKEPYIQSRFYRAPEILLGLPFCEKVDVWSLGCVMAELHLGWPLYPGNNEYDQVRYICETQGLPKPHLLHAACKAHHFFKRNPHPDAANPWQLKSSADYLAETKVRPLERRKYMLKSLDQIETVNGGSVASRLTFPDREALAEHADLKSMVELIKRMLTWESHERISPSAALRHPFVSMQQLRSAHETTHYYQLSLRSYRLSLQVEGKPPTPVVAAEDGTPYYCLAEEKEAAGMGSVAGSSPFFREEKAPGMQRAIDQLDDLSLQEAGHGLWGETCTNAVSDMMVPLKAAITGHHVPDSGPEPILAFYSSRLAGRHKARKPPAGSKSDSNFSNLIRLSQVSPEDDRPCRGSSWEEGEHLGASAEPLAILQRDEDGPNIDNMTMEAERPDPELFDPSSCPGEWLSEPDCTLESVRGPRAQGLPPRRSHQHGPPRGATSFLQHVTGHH
# [15] = target: T2, Homeodomain-interacting protein kinase 4 (Homo sapiens); conditions: at 1 µM
# [16] = target: Mitogen-activated protein kinase 9 (Homo sapiens) (UniProt P45984); conditions: at 0.1 µM
# Chain of Mitogen-activated protein kinase 9 (Homo sapiens) (P45984 whole entry, looked up): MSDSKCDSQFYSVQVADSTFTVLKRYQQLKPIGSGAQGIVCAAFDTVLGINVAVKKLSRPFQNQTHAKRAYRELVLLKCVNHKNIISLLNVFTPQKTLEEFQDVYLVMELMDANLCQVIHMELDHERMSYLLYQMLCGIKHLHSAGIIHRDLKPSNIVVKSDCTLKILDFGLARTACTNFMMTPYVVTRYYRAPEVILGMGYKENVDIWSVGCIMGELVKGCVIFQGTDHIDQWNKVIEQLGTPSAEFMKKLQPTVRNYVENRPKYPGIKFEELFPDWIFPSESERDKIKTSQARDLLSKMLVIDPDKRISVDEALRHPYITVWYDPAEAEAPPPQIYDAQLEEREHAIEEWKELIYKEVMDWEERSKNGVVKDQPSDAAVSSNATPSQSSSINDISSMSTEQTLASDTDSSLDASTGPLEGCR
# [17] = target: Mitogen-activated protein kinase 9 (Homo sapiens) (UniProt P45984); conditions: at 1 µM
# [18] = target: Mitogen-activated protein kinase 1 (Homo sapiens) (UniProt P28482); conditions: at 0.1 µM
# Chain of Mitogen-activated protein kinase 1 (Homo sapiens) (P28482 whole entry): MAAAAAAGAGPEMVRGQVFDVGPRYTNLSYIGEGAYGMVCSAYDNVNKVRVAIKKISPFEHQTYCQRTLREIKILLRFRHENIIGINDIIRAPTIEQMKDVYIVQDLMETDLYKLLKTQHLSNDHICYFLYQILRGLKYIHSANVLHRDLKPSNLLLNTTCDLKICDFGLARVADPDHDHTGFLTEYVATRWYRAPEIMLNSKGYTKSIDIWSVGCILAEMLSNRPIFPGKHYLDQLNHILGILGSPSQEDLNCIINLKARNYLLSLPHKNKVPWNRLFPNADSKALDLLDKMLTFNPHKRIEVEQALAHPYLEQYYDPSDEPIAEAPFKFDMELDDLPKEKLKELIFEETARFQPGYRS
# [19] = target: Mitogen-activated protein kinase 1 (Homo sapiens) (UniProt P28482); conditions: at 1 µM
# [20] = target: Mitogen-activated protein kinase 3 (Homo sapiens) (UniProt P27361); conditions: at 0.1 µM;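 also: each value is a mean inhibition figure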
# Chain of Mitogen-activated protein kinase 3 (Homo sapiens) (P27361 whole entry): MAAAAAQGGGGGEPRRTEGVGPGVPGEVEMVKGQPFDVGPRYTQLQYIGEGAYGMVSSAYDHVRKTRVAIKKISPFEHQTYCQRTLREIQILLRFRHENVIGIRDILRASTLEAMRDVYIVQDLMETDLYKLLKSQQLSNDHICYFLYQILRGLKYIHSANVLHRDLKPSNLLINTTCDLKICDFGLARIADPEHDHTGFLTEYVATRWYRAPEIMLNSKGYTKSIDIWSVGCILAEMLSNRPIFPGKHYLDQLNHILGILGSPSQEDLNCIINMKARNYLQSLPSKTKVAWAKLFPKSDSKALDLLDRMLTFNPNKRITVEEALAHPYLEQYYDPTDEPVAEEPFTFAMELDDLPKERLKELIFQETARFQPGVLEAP
# Chain of Dual specificity protein kinase CLK3 (Homo sapiens) (P49761 whole entry, looked up): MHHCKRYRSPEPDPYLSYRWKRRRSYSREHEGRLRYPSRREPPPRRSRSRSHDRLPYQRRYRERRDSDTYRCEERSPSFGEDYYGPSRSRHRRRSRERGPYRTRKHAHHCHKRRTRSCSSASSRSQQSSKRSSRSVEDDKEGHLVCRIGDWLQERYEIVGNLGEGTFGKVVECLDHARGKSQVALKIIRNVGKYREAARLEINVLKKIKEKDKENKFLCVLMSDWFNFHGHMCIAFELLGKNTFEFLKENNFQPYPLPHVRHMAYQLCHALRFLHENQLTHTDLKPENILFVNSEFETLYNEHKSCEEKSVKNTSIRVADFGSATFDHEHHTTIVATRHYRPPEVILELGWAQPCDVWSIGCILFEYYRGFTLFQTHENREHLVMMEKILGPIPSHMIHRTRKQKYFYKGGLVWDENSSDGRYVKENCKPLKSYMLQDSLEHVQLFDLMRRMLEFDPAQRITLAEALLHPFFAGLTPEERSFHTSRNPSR
SMILES,inhibition [1],inhibition [2],inhibition [3],inhibition [4],inhibition [5],inhibition [6],inhibition [7],inhibition [8],inhibition [9],inhibition [10],inhibition [11],inhibition [12],inhibition [13],inhibition [14],inhibition [15],inhibition [16],inhibition [17],inhibition [18],inhibition [19],inhibition [20]
O=C(Nc1ccc(Oc2ccc3[nH]c(NC(=O)c4ccco4)nc3c2)cc1)Nc1cc(C(F)(F)F)ccc1F,-2.83%,-3.75%,-1.33%,-3.67%,-1.57%,0.62%,0.74%,-1.87%,2.71%,-2.51%,1.83%,-4.45%,-2.14%,13.6%,66.3%,0.08%,2.67%,0.81%,0.8%,1.59%
Cc1cc(O)cc(C)c1/C=C/c1cncc(C(=O)N(C)C)c1,1.59%,1.64%,3.33%,1.15%,2%,2.94%,3.72%,6.93%,10.2%,6.11%,9.44%,0.32%,4.88%,4.28%,7.94%,-0.29%,2.38%,2.76%,2.51%,3.48%
Cc1ccc(Nc2ccnc(Nc3cccc(C(N)=O)c3)n2)cc1O,3.09%,2.45%,26.5%,-1.03%,11.8%,2.25%,7.18%,0.67%,14.9%,0.74%,17.4%,-4.04%,0.47%,2.33%,10.8%,3.91%,14.6%,4.59%,4.19%,3.66%
Cc1ccc(O)cc1Nc1ccnc2ccc(S(C)(=O)=O)cc12,3.42%,4.16%,12.6%,0.55%,2.94%,3.03%,4.88%,2.64%,1.72%,1.89%,3.47%,-0.12%,1.59%,2.64%,8.27%,4.77%,5.22%,5.91%,5.63%,5.26%
NS(=O)(=O)c1ccc(NC=C2C(=O)Nc3ccc4ncsc4c32)cc1,17.3%,30.9%,63.2%,20.4%,57.6%,10.9%,46.2%,40.4%,70.9%,41.1%,71.8%,14.2%,47.4%,2.67%,21.7%,8.45%,36.1%,11%,47.4%,7.04%
NS(=O)(=O)c1cccc(Nc2cc(-c3ccc(F)cc3)n[nH]2)c1,2.68%,-0.01%,4.42%,-1.06%,2.79%,1.93%,4.01%,3.57%,7.78%,2.84%,9.59%,2.17%,7.35%,1.27%,6.82%,1.28%,4.86%,4.24%,3.83%,4.14%
COc1cccc(-n2ncc3c(N/N=C/c4ccc(S(C)(=O)=O)cc4)ncnc32)c1,13.5%,23.1%,64.3%,9.87%,47.3%,14.5%,24.9%,72.7%,80.6%,70.4%,79%,21.4%,64.3%,18.3%,60.6%,1.92%,4.9%,1.63%,1.93%,2.27%
CCn1c(-c2nonc2N)nc2c(C#CC(C)(C)O)nc(OCCNC)cc21,0.43%,2.71%,2.94%,-0.33%,-0.29%,5.86%,5.26%,11.6%,49.9%,8.59%,46.8%,-1.59%,7.86%,0.33%,1.92%,3.85%,2.84%,5.46%,5.18%,3.73%
CN(C)C(=O)O[C@H]1CN[C@H](C#Cc2cc3ncnc(Nc4ccc(OCc5cccc(F)c5)c(Cl)c4)c3s2)C1,1.86%,1.54%,3.38%,0.21%,0.78%,2%,2.24%,1.64%,5.51%,1.31%,4.1%,-0.07%,0.31%,0.17%,1.29%,2.26%,6.8%,-0.55%,2.89%,1.44%
Cc1nc(-c2ccccc2)n2nc(NCCCN3CCOCC3)ncc12,1.74%,1.71%,19%,1.12%,7.26%,1.55%,5.9%,5.02%,13.1%,4.78%,18.5%,0.72%,13.3%,1.88%,14.4%,1.8%,5.36%,3.31%,6.13%,4.27%
COc1cc2ncn(-c3cc(OCc4ccccc4S(C)(=O)=O)c(C#N)s3)c2cc1OC,3.74%,6.14%,19.3%,2.5%,13.9%,2.4%,4.87%,4.96%,11.3%,4.26%,8.83%,2.2%,28%,52.5%,79%,2.5%,6.08%,1.98%,5.43%,3.11%
NS(=O)(=O)c1ccc(Nc2cc(-c3cccc(O)c3)n[nH]2)cc1,2.62%,3.45%,7.37%,0.5%,2.4%,3.82%,4.65%,2.99%,6.38%,2.02%,5.21%,-1.93%,2.36%,0.59%,3.33%,5.37%,6.35%,5.89%,4.96%,4.41%
Nc1nccc(-c2c(-c3ccc(F)cc3)ncn2CCCN2CCOCC2)n1,1.24%,2.64%,3.19%,0.74%,0.15%,3.1%,4.1%,1.73%,4.53%,0.93%,4.68%,0.97%,-1.48%,0.18%,-0.66%,4.45%,15.8%,6.64%,4.64%,3.65%
N#Cc1c(NC(=O)c2ccccc2F)sc2c1CCCC2,-0.09%,-0.74%,1.91%,0.18%,0.36%,-2%,-2.88%,-0.74%,0.03%,-0.5%,-0.09%,-4.32%,-0.26%,-0.44%,1.41%,-2.15%,2.33%,-0.94%,-1.13%,-1.39%
N#Cc1cccc(Nc2nccc(-c3cnn4ncccc34)n2)c1,78.4%,81.7%,86.4%,81.3%,86.5%,20.3%,71.5%,85.3%,89.5%,84.1%,88.1%,82.9%,89.3%,79.9%,88.1%,10.4%,44.3%,15.6%,59.4%,8.27%
NS(=O)(=O)c1cccc(-c2cc3ccncc3cc2OCc2ccccc2)c1,3.46%,3.42%,5.5%,0.3%,2.52%,3.59%,3.57%,1.97%,4.81%,0.8%,3.55%,1.1%,6.53%,1.76%,8.61%,0.94%,3.75%,4.71%,5.84%,4.25%
